# Records with an inconclusive call do not appear. Values without a mark were called inactive. Calls come from the whole dose curve; as a rule, active = well fitted cell-killing curve with a large enough effect in the repeat runs; inconclusive = weak or mixed curves; inactive = flat fitted curve, though single readings scatter.
# Experiment: qHTS RealTime-Glo MT Cell Viability Assay in HepG2 cells - 8 hour (AID 1224873); note: nearly all actives have a fitted effect of over 55% in size
# Conditions: RealTime-Glo luminescence; series mostly up to 76.8 µM; viability change, negative = cytotoxic: at the top concentration
# Text: National Center for Advancing Translational Sciences [NCATS]
# NIH Chemical Genomics Center [NCGC]
# U.S. Environmental Protection Agency [EPA]
# National Institutes of Environmental Health Sciences [NIEHS]
# National Toxicology Program [NTP]
# U.S. Food and Drug Administration [FDA]
# Measure of cell viability is critical in the cell-base assay. Analysis of cell viability is necessary for the characterization of cell responses to cytotoxic drugs and environmental stress. A RealTime-Glo MT Cell Viability Assay to monitor cell viability in real time of continues cell culture during 40 hours of compound treatment was used to screen Tox21 10K library compounds in HepG2 cells. The RealTime-Glo MT Cell Viability Assay is a nonlytic, homogeneous, bioluminescent method to measure cell viability in real time using a simple, plate-based method. The assay involves adding NanoLuc luciferase and a cell-permeant prosubstrate to cells in culture. Viable cells reduce the proprietary prosubstrate to generate a substrate for NanoLuc luciferase. This substrate diffuses from cells into the surrounding culture medium, where it is rapidly used by the NanoLuc Enzyme to produce a luminescent signal. The signal correlates with the number of viable cells, making the assay well suited for cytotoxicity studies.
# Tox21 Assay Protocol Summary:
# The mixture of HepG2 cell suspension and reagents were dispensed at 600cells/6 ul/well in 1536-well tissue culture treated black solid bottom plates using a Multidrop dispenser. After the assay plates were incubated at a 37 C/5% CO2 incubator for 5 hours, 23 nL of compounds dissolved in DMSO, positive and negative controls was transferred to the assay plate by a pintool work station. The plates were incubated at 37 C for 40 hours. The luminescence intensity were measured at 0h, 8h, 16h, 24h, 32h and 40h time points using ViewLux plate reader during compound treatment.
# % is set by controls: 0 for no effect and ±100 for the full control effect.
row,Structure (SMILES),"viability change, negative = cytotoxic"
1,CCO/C=C1\N=C(c2ccccc2)OC1=O,4.46%
2,CCCCCCCCCCCCCC(=O)OCC,9.56%
3,CCCCS,1.71%
4,C/C=C/C(=O)CCCC,0.694%
5,C=CCCCCCCCCCCCCCC,2.93% [at 15.8 µM]
6,NS(=O)(=O)c1cc2c(cc1C(F)(F)F)NCNS2(=O)=O,-1.55% [at 35.3 µM]
7,CCN1CCN(C(=O)N[C@@H](C(=O)N[C@@H]2C(=O)N3C(C(=O)O)=C(CSc4nnnn4C)CS[C@H]23)c2ccc(O)cc2)C(=O)C1=O,1.21% [at 35.3 µM]
8,CC(=O)/C=C/C=C1/C2CCC(C2)C1(C)C (stereo not given),-2.31% [at 35.3 µM]
9,COc1cc2nc(N3CCN(C(=O)C4CCCO4)CC3)nc(N)c2cc1OC (stereo not given),-1.23% [at 35.3 µM]
10,CC(=O)c1c(C)cc(C(C)(C)C)cc1C,-14.9%
11,O=S(=O)(O)c1cc(I)c(O)c2ncccc12,4.07% [at 35.3 µM]
12,CNCCc1ccccn1,3.68% [at 35.3 µM]
13,O=C1c2ccccc2C(=O)N1CO,-0.174%
14,COc1cc(NS(=O)(=O)c2ccc(N)cc2)ncn1,3.12% [at 35.3 µM]
15,CCOc1ccccc1OCCN[C@H](C)Cc1ccc(OC)c(S(N)(=O)=O)c1,-0.561% [at 35.3 µM]
16,COC(=O)c1cc(Cl)c(NC(C)=O)cc1OC,1.71% [at 35.3 µM]
17,C=CCN(CC=C)CC=C,2.62%
18,C=CC(=O)OCC[N+](C)(C)C,3.13%
19,NNC(=O)OCc1ccccc1,-4.87%
20,CCc1ccc(CC)cc1,0.0407%

row,Structure (SMILES),"viability change, negative = cytotoxic"
1,Cc1nc2ccc(Cl)cc2[nH]1,1.3%
2,CC(C)(O)c1ccc(C(C)(C)O)cc1,1.68%
3,C=CC(C)(CCC=C(C)C)OC(=O)C(C)C (stereo not given),3.01%
4,CCOC(=O)COc1ccc2c(C)c(CCN(CC)CC)c(=O)oc2c1Cl,0.0304% [at 35.3 µM]
5,CC(C)(C)C(=O)NCCCC(=O)O,4.57% [at 35.3 µM]
6,CC(C)(C)NCC(O)COc1cccc2c1CCC(=O)N2 (stereo not given),1.39% [at 35.3 µM]
7,Cc1cc2c(cc1CC(=O)c1sccc1S(=O)(=O)Nc1onc(C)c1Cl)OCO2,-1.83% [at 35.3 µM]
8,N=C(N)N,0.294% [at 35.3 µM]
9,C[C@@H]1NC(=O)[C@@H](N)CNC(=O)[C@H](C2CCNC(N)=N2)NC(=O)/C(=C/NC(N)=O)NC(=O)[C@H](CNC(=O)C[C@@H](N)CCCN)NC1=O (stereo not given in full),3.98% [at 0.29 µM]
10,CN1C(CCl)Nc2cc(Cl)c(S(N)(=O)=O)cc2S1(=O)=O (stereo not given),-0.267% [at 35.3 µM]
11,CC(C)c1cc(C(C)C)cc(C(C)C)c1,-0.197%
12,C=C(C)C(=O)OCCCC,-2.53%
13,N[C@H]1C(O)O[C@H](CO)[C@@H](O)[C@@H]1O (stereo not given in full),1.18% [at 35.3 µM]
14,CCN(CC)CC(=O)Oc1ccc(NC(C)=O)cc1,2.42% [at 35.3 µM]
15,CC(C)(O)CCCC1=CCC(C=O)CC1 (stereo not given),0.583%
16,O=S(=O)(O)c1ccc(Cl)cc1,-1.32%
17,NC[C@H]1O[C@H](O[C@H]2[C@H](O)[C@@H](O[C@H]3O[C@H](CO)[C@@H](O)[C@H](N)[C@H]3O)[C@H](N)C[C@@H]2N)[C@H](N)[C@@H](O)[C@@H]1O,4% [at 15.8 µM]
18,OCCC(F)(F)C(F)(F)C(F)(F)C(F)(F)C(F)(F)C(F)(F)F,3.2%
19,CCCCCCCCOCCC#N,-3.45%
20,O=C(O)Cc1c(Cl)ccc(Cl)c1Cl,-3.79%

# — PubChem BioAssay (Tox21)
